Inconclusive results are not listed. A number with no mark means an inactive call. Calls of active or inactive are those of the source. Calls follow the shape of the full dose curve.
Target: Acetylcholinesterase (Homo sapiens) (UniProt P22303)
Experiment: Acetylcholinesterase (AChE) small molecule antagonists: colormetric cell-based qHTS assay (AID 1347395); also: nearly all actives have a fitted effect of over 30% in size
Details: SH-SY5Y cells AChE activity, colorimetric (Ellman); series mostly up to 115 µM; activity, negative = inhibition: at the top concentration
Method in brief: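 AChE inhibition read colorimetrically via DTNB–thiocholine in SH-SY5Y cells. Compound 30 min, substrate 90 min, both 37 C.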
% is scaled to controls: 0 for no effect and ±100 for the full control effect.

Acetylcholinesterase (Homo sapiens), sequence (P22303 whole entry, looked up): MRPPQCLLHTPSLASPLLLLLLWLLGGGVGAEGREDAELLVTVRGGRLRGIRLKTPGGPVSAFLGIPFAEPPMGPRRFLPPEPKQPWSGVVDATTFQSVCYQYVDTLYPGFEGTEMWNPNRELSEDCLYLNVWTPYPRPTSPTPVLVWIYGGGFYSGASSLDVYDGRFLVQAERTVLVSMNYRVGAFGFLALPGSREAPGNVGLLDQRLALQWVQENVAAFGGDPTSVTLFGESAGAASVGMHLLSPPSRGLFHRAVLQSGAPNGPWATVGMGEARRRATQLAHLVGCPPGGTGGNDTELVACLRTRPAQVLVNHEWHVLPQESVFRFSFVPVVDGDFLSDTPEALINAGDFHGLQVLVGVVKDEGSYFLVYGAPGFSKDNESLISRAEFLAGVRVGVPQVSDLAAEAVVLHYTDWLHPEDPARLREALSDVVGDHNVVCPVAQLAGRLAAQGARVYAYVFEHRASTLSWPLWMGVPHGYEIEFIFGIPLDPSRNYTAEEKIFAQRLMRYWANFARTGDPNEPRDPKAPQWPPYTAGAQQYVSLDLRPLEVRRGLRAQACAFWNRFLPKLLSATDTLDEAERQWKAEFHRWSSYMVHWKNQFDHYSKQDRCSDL

Row | Structure (SMILES) | activity, negative = inhibition | Potency
1 | CCn1cc(C(=O)O)c(=O)c2cc(F)c(N3CCNC(C)C3)c(F)c21 (stereo not given) | 0.276% [at 52.9 µM] | –
2 | O=C(O)c1ccc(OCCN2CCCCC2)cc1 | 1.84% [at 52.9 µM] | –
3 | CC(C)(C)c1ccc(C(=O)CCCCl)cc1 | -0.57% [at 52.9 µM] | –
4 | O=C(O)c1cc(-c2ccccc2)nc2ccccc12 | – | inactive
5 | COc1ccc(OC)cc1 | – | inactive
6 | CC(CN(C)C)C(C)(O)Cc1ccc(Cl)cc1 (stereo not given) | -4.33% [at 52.9 µM] | –
7 | Brc1ccccn1 | 0.465% | –
8 | COC(C)(C)OC | 2.09% | –
9 | C=C[C@H]1CN2CC[C@H]1C[C@@H]2[C@@H](O)c1ccnc2ccc(OC)cc12 | – | inactive
10 | Cc1ccc2c(c1)C(=O)OC2=O | – | inactive
11 | CCc1cc(C(C)(C)C)c(O)c(C(C)(C)C)c1 | – | inactive
12 | O=C1NC2NC(=O)NC2N1 (stereo not given) | -3.05% | –
13 | CC(=O)OC/C=C(\C)CCC=C(C)C | – | inactive
14 | Cc1cc2c(s1)Nc1ccccc1N=C2N1CCN(C)CC1 | 2.3% [at 52.9 µM] | –
15 | C[Si](C)O[Si](C)(C)O[Si](C)(C)O[Si](C)C | 0.186% | –
16 | CCCCNC(N)=O | – | inactive
17 | NC1CCCCC1 | – | inactive
18 | COCC(O)CO (stereo not given) | 1.5% | –
19 | O=c1cc(-c2ccccc2)oc2cc(O)cc(O)c12 | 1.47% | –
20 | CCC(=O)c1ccc(O)cc1 | 1.24% [at 52.9 µM] | –

Row | Structure (SMILES) | activity, negative = inhibition | Potency
21 | Cc1cccc2c1ccc1ccccc12 | 1.33% | –
22 | CC(=O)Nc1ccc(CC(=O)O)cc1 | – | inactive
23 | Cc1cccc(OCCOc2cccc(C)c2)c1 | 3.67% | –
24 | Cc1c(Cl)cccc1[N+](=O)[O-] | 2.56% | –
25 | Cc1cc(O)cc2c1O[C@](C)(CCC[C@H](C)CCC[C@H](C)CCCC(C)C)CC2 | 3.44% [at 52.9 µM] | –
26 | CCCCCCCCCCCCCCCCC | -0.493% | –
27 | COc1ccc(N=[N+]([O-])c2ccc(OC)cc2)cc1 | 4.87% | –
28 | C=CCOC(=O)c1ccc(C(=O)OCC=C)c(C(=O)OCC=C)c1 | -2.99% | –
29 | Cc1cccc2ccccc12 | – | inactive
30 | CC/C=C/CCO | -0.821% | –
31 | CC/C=C\CCOC(C)OCC (stereo not given) | 0.546% [at 52.9 µM] | –
32 | O=C(O)CCCl | 0.205% | –
33 | COc1ccc(Nc2ccc(OC)cc2)cc1 | -0.871% | –
34 | CCCOCCO | – | inactive
35 | CC(=O)CC/C=C(\C)CCC=C(C)C | – | inactive
36 | C=CC(C)(O)CC/C=C(\C)CC (stereo not given) | 2.29% | –
37 | N#C[C@@H]1C[C@@H]2C[C@@H]2N1C(=O)[C@@H](N)C12CC3CC(CC(O)(C3)C1)C2 | 1.05% [at 52.9 µM] | –
38 | C[C@]12C(=O)OC(=O)[C@H]1[C@H]1C=C[C@@H]2C1 | 2.88% | –
39 | CC(=O)c1ccc(O)c(C(N)=O)c1 | -2.52% [at 52.9 µM] | –
40 | COC(=O)C1=C(C)NC(C)=C(C(=O)OCC(C)=O)C1c1ccccc1[N+](=O)[O-] (stereo not given) | -0.0731% [at 52.9 µM] | –

— PubChem BioAssay (Tox21)
